From article PMC5540273 (PLoS ONE, 2017)
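Further: KINOMEscan kinase panel screen.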

These molecules were tested on T1, RSK2(Kin.Dom.2-C-terminal). Settings: concentration: 1 μM, replicates: in singlicate; n = 1.
T1 construct: gene RPS6KA3
With `O=C(O)C(F)(F)F.O=C(O)C(F)(F)F.O=c1[nH]ccc2nc(N[C@@H]3CCCNC3)nc(Nc3ccc(S(=O)(=O)N4CCOCC4)cc3)c12` [GSK2177277] the “%Inh” value was 11%. In the case of `COc1cccc(NC(=O)NC2CCN(c3ccnc(Nc4cc(OC)c(OC)c(OC)c4)n3)C2)c1` (centres unmarked) [GSK1379763], the “%Inh” value is reported as 8%. `CCS(=O)(=O)c1ccc(OC)c(Nc2nccc(-c3c(-c4cccc(NC(=O)c5c(F)cccc5F)c4)nn4ncccc34)n2)c1` [GSK326180] was tested, and the “%Inh” value was 0%. With `COC(=O)Nc1nc2cc(Oc3ccc(NC(=O)Nc4cc(C(F)(F)F)ccc4F)cn3)ccc2[nH]1.Cl.Cl` [GW681170] the “%Inh” value was 0%. For `COc1cc(Nc2nccc(N3CCC(NC(=O)Nc4cccc(C(C)=O)c4)C3)n2)cc(OC)c1OC` (centres unmarked) [GSK1379753], the “%Inh” value was 67%. With `COc1cc(Nc2nccc(-c3c(-c4cccc(NC(=O)c5c(F)cccc5F)c4)nn4ccccc34)n2)cc(OC)c1OC` [GSK323521] the “%Inh” value was 47%. In the case of `Cl.Cl.NCC(NC(=O)c1cc(-c2ccccc2)c(-c2ccnc3[nH]ccc23)s1)c1ccccc1` (centres unmarked) [GSK1321561], the “%Inh” value is reported as 61%. In the case of `Cl.c1ccc(-c2ccc3c(Nc4ccc5[nH]ncc5c4)ccnc3c2)nc1` [GW440137], the “%Inh” value is reported as 0%. `CCn1c(-c2nonc2N)nc2c(C#CC(C)(C)O)ncc(OCCCCN)c21.O=C(O)C(F)(F)F.O=C(O)C(F)(F)F` [GSK507274] was tested, and the “%Inh” value was 0%. `CN1CCN(CCCNc2nccc(-c3c(-c4ccc(F)cc4)nn4cc(C(F)(F)F)ccc34)n2)CC1` [GW621581] was tested, and the “%Inh” value was 17%. `Cl.Cl.NCC(NCc1ccc(-c2ccnc3[nH]ccc23)s1)c1ccccc1` (centres unmarked) [GSK1321565] was tested, and the “%Inh” value was 0%. With `COc1cc(Nc2ncc3c(C)nc(-c4cc5ccccc5[nH]4)n3n2)cc(OC)c1OC` [GW869516] the “%Inh” value was 32%. `Nc1ncnc2c1nc(-c1ccccc1)n2-c1ccccc1` [SKF-97293] was tested, and the “%Inh” value was 27%. With `O=C(Nc1cccc(-c2nn3ccccc3c2-c2ccnc(Nc3cccc(C(F)(F)F)c3)n2)c1)c1c(F)cccc1F` [GSK292658] the “%Inh” value was 5%. `CCCCc1nn2ncccc2c1-c1ccnc(Nc2ccc(N3CCN(C)CC3)cc2)n1` [GW684941] was tested, and the “%Inh” value was 20%. `Fc1ccc(-c2ncn(C3CCNCC3)c2-c2ccnc(Oc3ccc(-c4ccccc4)cc3)n2)cc1` [SB-245391] was tested, and the “%Inh” value was 41%. `FC(F)(F)c1ccc(/C=C/c2cncnc2Nc2ccc3[nH]c(Cc4ccccc4)nc3c2)cc1` [GW709199] was tested, and the “%Inh” value was 48%. With `CC(=O)N1CCN(c2ccc(Nc3nccc(-c4sc(C(C)C)nc4-c4cccc(NS(=O)(=O)c5cccc(Cl)c5)c4)n3)cn2)CC1` [GSK1660437] the “%Inh” value was 4%. For `CC(=O)Nc1nc2cnc(Nc3cc(NC(=O)c4cccc(C5(C#N)CC5)c4Cl)ccc3C)nc2s1`, the “%Inh” value was 0%. `NCCCC(NC(=O)c1cc(Br)c(-c2ccnc3[nH]ccc23)s1)c1ccccc1.O=C(O)C(F)(F)F.O=C(O)C(F)(F)F` (centres unmarked) [GSK1287544] was tested, and the “%Inh” value was 0%. For `CN(C)Cc1ccc(-c2ccc3c(Nc4ccc(Oc5ccccn5)cc4)ccnc3c2)o1` [GW567148], the “%Inh” value was 0%. With `Cn1cc(-c2ccc3c(c2)CCN3C(=O)Cc2cccc(Cl)c2)c2c(N)ncnc21` [GSK2606590] the “%Inh” value was 0%. With `O=c1[nH]cc(-c2ccc(N3CCOCC3)cc2)c2sc(-c3cn[nH]c3)cc12` [GSK2276055] the “%Inh” value was 7%. In the case of `CN1CCN(Cc2cccc(-c3ccc4c(Nc5ccc(Oc6ccccc6)cc5)ccnc4c3)c2)CC1` [GW578342], the “%Inh” value is reported as 15%. For `COc1cccc(-c2ccc3c(NC(=O)C4CC4)n[nH]c3n2)c1` [SB-710903], the “%Inh” value was 22%.

What follows are molecules tested on T2, RSK3(Kin.Dom.1-N-terminal). Settings: concentration: 1 μM, replicates: in singlicate; n = 1.
T2 construct: gene RPS6KA2
`Cc1cccc(Nc2nc(N[C@H]3CCNC3)ncc2C(N)=O)c1.Cl` [GSK2197149] was tested, and the “%Inh” value was 23%. `O=C(Nc1ccccc1F)NC1CCN(c2ccnc(Nc3ccc(F)cc3)n2)CC1` [GSK1379800] was tested, and the “%Inh” value was 0%. In the case of `CN(C)S(=O)(=O)c1cc(-c2ccc3nccc(-c4cccc(S(N)(=O)=O)c4)c3c2)cnc1N` [GSK1669921], the “%Inh” value is reported as 2%. For `COc1ccc(CNC(=O)NC2CCN(c3ccnc(Nc4ccc(F)cc4)n3)CC2)cc1` [GSK1379788], the “%Inh” value was 0%. `Cl.Cl.NCC(C(=O)Nc1cc(Br)c(-c2ccnc3[nH]ccc23)s1)c1ccccc1` (centres unmarked) [GSK1269851] was tested, and the “%Inh” value was 100%. In the case of `COC(=O)Nc1nc2ccc(Oc3ccc(NC(=O)Nc4cc(C(F)(F)F)ccc4F)cc3)cc2n1C.Cl` [GW692089], the “%Inh” value is reported as 0%. In the case of `Nc1ncc(-c2cccnc2)c2scc(-c3ccc4c(c3)CCN4C(=O)Cc3ccccc3)c12` [GSK683281], the “%Inh” value is reported as 14%. With `Cc1ccc(C(=O)Nc2ccc(Nc3ccnc4cc(-c5nccs5)ccc34)cc2O)cc1.Cl` [GW494702] the “%Inh” value was 11%. With `Cn1cc(-c2[nH]c3cc(NC(=O)[C@H](N)C4CCCCC4)cc4c3c2C=NNC4=O)cn1` the “%Inh” value was 65%. With `CCc1ccc(-c2ccc3c(c2)-c2c(cnn2C)S(=O)(=O)N3C)cc1` the “%Inh” value was 17%. `Nc1ncc(-c2ccc3nccc(-c4ccncc4)c3c2)cc1S(=O)(=O)N1CCOCC1` [GSK1627798] was tested, and the “%Inh” value was 7%. For `O=C(Nc1n[nH]c2nc(-c3ccc(O)cc3)ccc12)C1CC1` [SB-710363], the “%Inh” value was 12%. In the case of `O=C(O)C(F)(F)F.O=C(O)C(F)(F)F.O=c1[nH]ccc2nc(N[C@@H]3CCCNC3)nc(Nc3ccc(S(=O)(=O)N4CCOCC4)cc3)c12` [GSK2177277], the “%Inh” value is reported as 99.3%. In the case of `COc1cccc(NC(=O)NC2CCN(c3ccnc(Nc4cc(OC)c(OC)c(OC)c4)n3)C2)c1` (centres unmarked) [GSK1379763], the “%Inh” value is reported as 12%. With `CCS(=O)(=O)c1ccc(OC)c(Nc2nccc(-c3c(-c4cccc(NC(=O)c5c(F)cccc5F)c4)nn4ncccc34)n2)c1` [GSK326180] the “%Inh” value was 29%. With `COC(=O)Nc1nc2cc(Oc3ccc(NC(=O)Nc4cc(C(F)(F)F)ccc4F)cn3)ccc2[nH]1.Cl.Cl` [GW681170] the “%Inh” value was 0%. With `COc1cc(Nc2nccc(N3CCC(NC(=O)Nc4cccc(C(C)=O)c4)C3)n2)cc(OC)c1OC` (centres unmarked) [GSK1379753] the “%Inh” value was 17%. `COc1cc(Nc2nccc(-c3c(-c4cccc(NC(=O)c5c(F)cccc5F)c4)nn4ccccc34)n2)cc(OC)c1OC` [GSK323521] was tested, and the “%Inh” value was 25%. In the case of `Cl.Cl.NCC(NC(=O)c1cc(-c2ccccc2)c(-c2ccnc3[nH]ccc23)s1)c1ccccc1` (centres unmarked) [GSK1321561], the “%Inh” value is reported as 0%. `Cl.c1ccc(-c2ccc3c(Nc4ccc5[nH]ncc5c4)ccnc3c2)nc1` [GW440137] was tested, and the “%Inh” value was 6%. With `CCn1c(-c2nonc2N)nc2c(C#CC(C)(C)O)ncc(OCCCCN)c21.O=C(O)C(F)(F)F.O=C(O)C(F)(F)F` [GSK507274] the “%Inh” value was 11%. For `CN1CCN(CCCNc2nccc(-c3c(-c4ccc(F)cc4)nn4cc(C(F)(F)F)ccc34)n2)CC1` [GW621581], the “%Inh” value was 10%. With `Cl.Cl.NCC(NCc1ccc(-c2ccnc3[nH]ccc23)s1)c1ccccc1` (centres unmarked) [GSK1321565] the “%Inh” value was 39%. For `COc1cc(Nc2ncc3c(C)nc(-c4cc5ccccc5[nH]4)n3n2)cc(OC)c1OC` [GW869516], the “%Inh” value was 66%. In the case of `Nc1ncnc2c1nc(-c1ccccc1)n2-c1ccccc1` [SKF-97293], the “%Inh” value is reported as 18%. `O=C(Nc1cccc(-c2nn3ccccc3c2-c2ccnc(Nc3cccc(C(F)(F)F)c3)n2)c1)c1c(F)cccc1F` [GSK292658] was tested, and the “%Inh” value was 0%. For `CCCCc1nn2ncccc2c1-c1ccnc(Nc2ccc(N3CCN(C)CC3)cc2)n1` [GW684941], the “%Inh” value was 5%. In the case of `Fc1ccc(-c2ncn(C3CCNCC3)c2-c2ccnc(Oc3ccc(-c4ccccc4)cc3)n2)cc1` [SB-245391], the “%Inh” value is reported as 0%. With `FC(F)(F)c1ccc(/C=C/c2cncnc2Nc2ccc3[nH]c(Cc4ccccc4)nc3c2)cc1` [GW709199] the “%Inh” value was 13%. `CC(=O)N1CCN(c2ccc(Nc3nccc(-c4sc(C(C)C)nc4-c4cccc(NS(=O)(=O)c5cccc(Cl)c5)c4)n3)cn2)CC1` [GSK1660437] was tested, and the “%Inh” value was 5%. With `CC(=O)Nc1nc2cnc(Nc3cc(NC(=O)c4cccc(C5(C#N)CC5)c4Cl)ccc3C)nc2s1` the “%Inh” value was 0%. For `NCCCC(NC(=O)c1cc(Br)c(-c2ccnc3[nH]ccc23)s1)c1ccccc1.O=C(O)C(F)(F)F.O=C(O)C(F)(F)F` (centres unmarked) [GSK1287544], the “%Inh” value was 12%. In the case of `CN(C)Cc1ccc(-c2ccc3c(Nc4ccc(Oc5ccccn5)cc4)ccnc3c2)o1` [GW567148], the “%Inh” value is reported as 0%. With `Cn1cc(-c2ccc3c(c2)CCN3C(=O)Cc2cccc(Cl)c2)c2c(N)ncnc21` [GSK2606590] the “%Inh” value was 16%. With `O=c1[nH]cc(-c2ccc(N3CCOCC3)cc2)c2sc(-c3cn[nH]c3)cc12` [GSK2276055] the “%Inh” value was 14%. For `CN1CCN(Cc2cccc(-c3ccc4c(Nc5ccc(Oc6ccccc6)cc5)ccnc4c3)c2)CC1` [GW578342], the “%Inh” value was 0%. In the case of `COc1cccc(-c2ccc3c(NC(=O)C4CC4)n[nH]c3n2)c1` [SB-710903], the “%Inh” value is reported as 6%.
